In PubChem BioAssay AID686978 (National Center for Advancing Translational Sciences (NCATS), 2013) one finds Potency data, which are given here for 53 molecules.

Hit rate of the full screen: of about 420,000 compounds, about 64,000 (15%) were called active. Another 27% or so got no clear call; they are omitted. The call rests on the fitted dose curve; in most records, active means well fitted inhibition curve with a large enough effect; inconclusive means small, poorly fitted or top-dose-only effect; inactive means flat fitted curve, though single readings scatter. A selection follows. Where a call stands in place of a potency, no number is given.
Potency means the concentration at half of the fitted maximal effect.

The nature of the test: qHTS for Inhibitors of human tyrosyl-DNA phosphodiesterase 1 (TDP1): qHTS in cells in absence of CPT. Further: nearly all actives have a fitted effect of over 55% in size. Conditions: DT40 Tdp1-/- hTDP1 cells, no CPT, ATP luminescence, 48 h; activity change, negative = growth inhibition: at 46.2 µM (top of the series). From the text: Human tyrosyl-DNA phosphodiesterase 1 (TDP1) is a novel repair gene, and we propose to use it as a new target for anticancer drug development. TDP1 is not an essential protein, but under treatment with topoisomerase I poison (camptothecin: CPT), TDP1 works as a critical factor for cell survival. To directly identify novel TDP1 inhibitors active in a cellular environment, we have knocked-out the Tdp1 gene in chicken DT40 cells (Tdp1-/-) and generated a complemented counterpart cells that contains a stable transfection of the human TDP1 gene (Tdp1-/-;hTDP1 cells). For the primary screen, Tdp1-/-;hTDP1 cells will be exposed to small molecules in the presence or absence of CPT, and their growth kinetics will be evaluated after 48 hours by measuring ATP activity. […] The hit compounds will then be evaluated in the presence or absence of CPT using Tdp1-/- cells. […] In tertiary assays, biochemical gel-based assays will be used to assess whether the hit compounds specifically target TDP1.
To this end, we have screened this cell line against the MLSMR in two primary screens. In one screen we add CPT and in the other we screen in the absence of CPT; this AID represents the screen where CPT was absent.
NIH Chemical Genomics Center [NCGC]
NIH Molecular Libraries Probe Centers Network [MLPCN]
Assay Submitter (PI): Yves Pommier, NCI
DT40-hTDP1 cells without 20 nM Camptothecin (add 20 microL of DMSO in 1 L of cell culture medium) were dispensed at 400 cells/5microL/well in tissue culture treated 1536-well white wall/solid bottom assay plates (Greiner Bio-One North America, NC, U.S.A.) using a Multidrop Combi 8 channel dispenser (Thermo Fisher, Waltham, MA, USA). 23 nL compounds and controls were transferred using the pin tool (Kalypsys, San Diego, CA, USA) to the assay plates. The assay plates were then incubated at 37 masculineC for a minimum 48 hr. Three microL of Cell Titer Glo solution was added to the plates and incubated at RT in dark for 30 min. Luminescence was read using ViewLux (Perkin Elmer) with 1 sec exposure slow speed, high gain and 2x binning.
For orientation: Quantitative high-throughput screening tests each substance at several concentrations.
As to `COC(=O)c1ccc(CNC(=O)Cn2cc(C)c(=O)[nH]c2=O)cc1`, the Potency entry was “inactive”.
With `COc1ccc(CCN2C(=O)c3oc4cc(C)cc(C)c4c(=O)c3C2c2ccccc2F)cc1OC` (stereo not drawn), the Potency is 2.91 µM (active).
For `O=C(COc1ccc2c(c1)CCC2)N1CCN(c2ccc(F)cc2)CC1` the value was “inactive”.
On to `O=C(NC1CCCCC1)c1cc(C2CC2)on1`, for which the Potency entry was “inactive”.
In the case of `O=C(CCCOc1ccc(Cl)cc1Cl)NNC(=O)C1CCC1`, the Potency entry was “inactive”.
To `CCN(CC)C(=O)CSc1nnc(C2CCCCC2)o1` belongs “inactive”; to `O=C1OC(NC(=O)c2ccccc2)C(N2CCOCC2)=C1Cl` (stereo not drawn), “inactive”.
For `COc1ccc(CCNC(=O)COC(=O)Cc2ccccc2F)cc1` the value was “inactive”.
On to `CC(C)C[C@H](NC(=O)N1CC(=O)Nc2ccccc21)C(=O)N[C@H](Cc1ccccc1)C(=O)O`, for which the Potency result is “inactive”.
To `Cc1ccc(OCCC(=O)Nc2ccc(S(=O)(=O)Nc3nccs3)cc2)cc1` belongs “inactive”.
For `COc1ccc(-c2cc(C(F)(F)F)nc(SCC(=O)Nc3ccc4c(c3)OCO4)n2)cc1OC` the value was “inactive”.
For `CCCC1C(c2ccccc2)C(C#N)(C#N)C2(C#N)CC1(N)NC2=O` (stereo not drawn) the value was “inactive”; for `CC(=O)c1c(N2CCN(c3ccc(F)cc3)CC2)nc(=S)n(-c2ccccc2)c1C`, 20.6 µM (active); for `CSc1nc(-c2ccccc2)nc(C(Cl)Cl)n1`, 2.31 µM (active).
Turning to `Cc1nc2cc3c(cc2s1)OCO3`, the Potency result was “inactive”.
For the molecule `CCOC(=O)c1ccccc1NC(=O)COC(=O)CCC(=O)N1CCOCC1`, the Potency entry is “inactive”.
To `O=C(O)CSC(NC(=O)c1cccnc1)(C(F)(F)F)C(F)(F)F` belongs “inactive”; to `N#CCCCn1c(O)c(N=NC(=O)C(O)c2ccccc2)c2ccccc21` (stereo not drawn), “inactive”.
As to `Cc1nn(-c2ccccc2)c(Cl)c1/C=C/C(=O)c1ccc(O)cc1`, the Potency was 16.4 µM (active).
As for `O=C(O)c1ccc(NC(=O)C2CCCCC2)cc1`, the Potency result was “inactive”.
For `CCC(C)NC(=O)C1c2ccccc2C(=O)N1Cc1ccccc1` (stereo not drawn) the value was “inactive”; for `CCCCC(=O)Nc1nnc(S(=O)(=O)N(C)Cc2ccco2)s1`, “inactive”; for `Cc1ccc(C(=O)NCC(=O)OCc2nnc(-c3ccccc3)o2)cc1`, “inactive”.
For `CCOC(=O)C1CCCN(C(=O)c2ccc(C)c(F)c2)CC1` (stereo not drawn) the value was “inactive”; for `Cn1cccc1C(=O)N1CCC[C@@]2(CCN(Cc3nccs3)C2)C1`, “inactive”.
To `COc1ccc(NS(=O)(=O)c2cc3c(cc2C)N(C(C)=O)CCO3)cc1` belongs “inactive”; to `COc1ccccc1NC(=O)c1sc2nc(C)c(C(=O)Nc3ccc(Cl)cc3)c(-c3ccc(Br)cc3)c2c1N`, 16.4 µM (active); to `O=C(O)c1ccc(N=NN2CCOCC2)cc1`, “inactive”.
As to `Cn1c(=O)cc(SCC(=O)N2CCCC2)c2cc(Cl)ccc21`, the Potency entry is “inactive”.
As for `CCOc1ccc(-c2nnc(-c3ccco3)o2)cc1`, the Potency result is “inactive”.
For `CC(=O)N1CCN(CC(C)(C)NS(=O)(=O)c2ccc(C)cc2)CC1` the value was “inactive”; for `COC(=O)c1ccccc1NC(=O)Cn1c(=O)n(-c2cccc(C(F)(F)F)c2)c(=O)c2c(C)c(C)sc21`, “inactive”.
For `COC(=O)[C@@H](Cc1ccccc1)NC(=O)NCCc1ccccc1`, the Potency entry was “inactive”.
For `CCCN(CC1CC1)C(=O)COC(=O)c1ccc(C)cc1O` the value was “inactive”; for `O=C(Cn1cnc2ccccc2c1=O)NNC(=O)c1ccccc1F`, “inactive”; for `O=C(Nc1cccc(S(=O)(=O)N2CCCCC2)c1)c1ccc2c(c1)OCO2`, 16.4 µM (active).
For `c1ccc(CC2CCN(c3nc4ccccc4n4cnnc34)CC2)cc1` the value was “inactive”.
For the molecule `O=C1CCN(Cc2ccc([N+](=O)[O-])cc2)CCN1[C@H](CO)Cc1ccccc1`, the Potency entry is “inactive”.
Consider `O=C(c1ccc2c(c1)OCO2)N1CCN(C(=O)c2ccco2)CC1`, for which the Potency result is “inactive”.
To `CC(=O)C1=CCC(c2ccccc2)N(S(=O)(=O)c2ccc(C)cc2)C1` (stereo not drawn) belongs 23.1 µM (active).
As to `CNC(=O)C(=O)N/N=C/c1ccccn1`, the Potency entry was “inactive”.
Turning to `CCC(=O)c1ccc(OC(=O)/C=C/c2cc(OC)c(OC)c(OC)c2)cc1`, the Potency result is “inactive”.
As for `O=C(COC(=O)COc1cc(Cl)c(Cl)cc1Cl)NC1CC1`, the Potency entry was “inactive”.
In the case of `COc1ccc(C(=O)NC2CCN(C(=S)Nc3ccccc3)CC2)cc1`, the Potency entry is “inactive”.
Consider `c1ccc2cc3c(NCCN4CCOCC4)ccnc3cc2c1`, for which the Potency was 20.6 µM (active).
With `N#Cc1cccc(CSc2ncnc(N)n2)c1`, the Potency result was “inactive”.
For `CC(C)(C)c1ccc(/C=C/C(=O)NCCCn2ccnc2)cc1` the value was 16.4 µM (active).
In the case of `Cc1cnc(CN(C)C(=O)CC2C(=O)NCCN2Cc2cccc(F)c2F)[nH]1` (stereo not drawn), the Potency result is “inactive”.
For `Cc1cc([N+](=O)[O-])c(NC2CCCCC2)c([N+](=O)[O-])c1` the value was “inactive”.
Regarding `CCOC(=O)N1CCN(C(=O)C[C@@H]2C[C@@]3(C(=O)OC)CCCCC=C3N(CCC3=CCCCC3)C2=O)CC1`, the Potency was 16.4 µM (active).
For `CCOC(=O)c1cccc(NS(=O)(=O)c2cn(C)c(C)n2)c1`, the Potency entry is “inactive”.
To `C/C(=N/OC(=O)c1c(-c2c(F)cccc2Cl)noc1C)c1cnccn1` belongs “inactive”; to `CCOC(=O)C1(CCOc2ccccc2)CCN(Cc2ccc(C#CCCO)cc2)CC1`, 16.4 µM (active).
